Source: PubChem BioAssay (National Center for Advancing Translational Sciences (NCATS))
VACV Venus inh: inhibitors of vaccinia virus (Venus reporter) | Potency, µM (top dose mostly 36.5 µM), without a hit: at the highest dose activity change, negative = inhibition, usual class: inhibitors | 330,000 compounds, 0.46% hits | Vaccinia virus Venus reporter expression, fluorescence | AID 720580; calls by dose curve; tested in A549 cells; further: potency means the concentration at half of the fitted maximal effect; nearly all actives have a fitted effect of over 30% in size
LASV entry inh: inhibitors of Lassa virus binding or cell entry; 300,000 compounds, 1.2% hits; Lassa virus pseudotype entry inhibition, cell reporter; AID 540256; Potency, µM (top dose mostly 37.9 µM), for inactives: at the top dose activity change, negative = inhibition, actives largely listed as inhibitors; calls by dose curve; tested in HEK293 cells; further: potency means the concentration at half of the fitted maximal effect; nearly all actives have a fitted effect of over 50% in size
FMDV inh: foot and mouth disease virus antiviral activity. FMDV antiviral cell-based qHTS. Potency, µM (series often up to 57.9 µM), for inactives: top-dose activity change, negative = inhibition, usual class: inhibitors. 410,000 compounds, 1.2% hits. AID 1159524; calls by dose curve; tested in HEK293T cells; further: read-out not given here; potency means the concentration at half of the fitted maximal effect; nearly all actives have a fitted effect of over 45% in size
VACV mCherry inh: vaccinia inhibition (mCherry reporter). AID 720579. Vaccinia virus mCherry reporter infection, fluorescence. 310,000 compounds, 0.63% hits. Potency, µM (doses to about 36.5 µM), without a hit: at the highest dose activity change, negative = inhibition, most hits filed as inhibitors; calls by dose curve; tested in A549 cells; further: potency means the concentration at half of the fitted maximal effect; nearly all actives have a fitted effect of over 35% in size
MARV entry inh: blocks Marburg virus binding to or entry into cells; 300,000 compounds, 1.8% hits; Potency, µM (highest dose often 37.8 µM), for the others: at the highest dose activity change, negative = inhibition, most hits filed as inhibitors; Marburg virus pseudotyped entry inhibition, cell reporter; calls by dose curve; tested in HEK293 cells; further: potency means the concentration at half of the fitted maximal effect
HCMV antiviral: human cytomegalovirus inhibition. 410,000 compounds, 4.5% hits. AID 1259415. HFF cells, HCMV-luciferase reporter, 72 h; stronger effect = lower value. activity change, negative = inhibition, % at 57.5 µM; in the data active means activity change below about -60%; inconclusive means no clear call, values can overlap the other calls; inactive means above about -39%
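Compounds were evaluated in HFFs infected with an HCMV luciferase reporter virus (MOI 1 PFU/cell). Luciferase in lysates collected 72 h post infection served as the replication measure.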
The depositor's hits bear a star; i = inactive; ? = inconclusive; nt = not tested or not shown; [ ] = dose if it differs, or a comment. In the library only some 6.5% were active in any assay of this set; here they are far more common. On the % scale 0 is the no-effect control and ±100 the full control effect.

SMILES	VACV Venus inh	LASV entry inh	FMDV inh	VACV mCherry inh	MARV entry inh	HCMV antiviral
COc1ccc(-c2cc(=O)oc3c(C)c(O)ccc23)cc1	nt	nt	-23%	nt	nt	-72*
CC(C)C[C@H](NS(=O)(=O)c1ccc(F)cc1F)C(=O)N1CCC[C@H]1C(=O)NCc1ccccc1	nt	nt	nt	nt	nt	-3
COc1cc(OC)c(C(=O)N/N=C/c2ccoc2)cc1OC	4%	26%[46.1 µM]	3%	0%	-4%[46.1 µM]	-69*
Cc1cc(C)c(O)c(-c2n[nH]c3c2C(c2cccc(O)c2)N(Cc2ccco2)C3=O)c1 (configuration not stated)	?	nt	-20%	10µM*	nt	-28
Cc1ccc(Cn2c(CCNC(=O)C(C)C)nc3ccccc32)cc1	3%	-7%[46.1 µM]	-20%	-3%	15%[46.1 µM]	6
CCOC(=O)c1c(C)oc2c1c(C=NCc1ccccn1)c(O)c1ccccc12	-10%	14µM*	-22%	-4%	?	-32
CC1C/C(=C/c2ccccn2)C(=O)/C(=C/c2ccccn2)C1 (configuration not stated)	?	4µM*	6.3µM*	?	?	nt
Cc1ccc(NC(=O)C2(c3ccccc3)CC2(Cl)Cl)cc1C (configuration not stated)	-10%	-5%	4%	i	-17%	109
CCOc1ccc(CNC(=S)N/N=C/c2ccc(OC)c(OC)c2)cc1	?	2.8µM*	8%	?	-72%	3
Cc1nnc(SCC(=O)NCc2cccc(F)c2)c2nn(-c3ccccc3)c(C)c12	-27%	?	?	-26%	nt	-61*
COc1ccc(NC(=O)CCc2c(C)nc3nc(CNC(=O)OC(C)(C)C)nn3c2C)cc1OC	0%	0%[46.1 µM]	7%	7%	-8%[46.1 µM]	1
COc1ccc(Nc2nnc(-c3ccc(C)c(S(N)(=O)=O)c3)c3ccccc23)cc1	-8%	-8%[46.1 µM]	90%	-23%	nt	?
Cc1noc(C)c1COc1ccccc1C(=O)N1CCN(S(=O)(=O)c2cccc(Cl)c2)CC1	-15%	-3%	-24%	i	-30%	4
Cc1sc(NC(=O)c2ccccc2)c(C(=O)NCCN(C)C)c1C	nt	-25%	20%	nt	21µM*	22
Cc1c(C(=O)OCc2ccccc2)[nH]c2c1C(=O)CC(c1ccc(Cl)cc1)C2 (configuration not stated)	-7%[7.34 µM]	-10%[46.1 µM]	-11%	-6%[7.34 µM]	-30%[46.1 µM]	-69*
COC(=O)c1c(C)oc2ccc(N(C(=O)c3ccncc3)S(=O)(=O)c3cc(C)ccc3C)cc12	-28%	?	-9%	?	-29%[46.1 µM]	-65*
C=CCN1c2ccccc2[C@]23CCC(=O)N(CC(=O)OC)C2=NC(C(=O)OC)=C(C(=O)OC)[C@H]13	nt	nt	nt	nt	18%[14.2 µM]	nt
O=C(O)c1[nH]c2ccc(Cl)cc2c1CC(=O)N1CCN(C(=O)c2ccco2)CC1	-14%	10%	0%	nt	11%	6
CC12CCC(=O)C=C1CCC1C2CCC2(C)C(O)CCC12 (configuration not stated)	-7%	nt	-25%	13%	nt	6
Cc1ccc(Cl)cc1NC(=O)Cn1c(SCC(=O)NCc2ccccc2)nc2ccccc21	-1%	?	-19%	-14%	nt	1
CCOC(=O)/C=C/[C@@H](CCC(=O)OC)NC(=O)C(F)(F)F	nt	nt	nt	nt	nt	-16
O=C1[C@@H]2[C@H]3[C@H](O)[C@H](O)CC(=NOC[C@@H](O)COCc4ccco4)[C@H]3CC[C@H]2C(=O)N1C[C@@H]1CCCO1	nt	nt	nt	nt	4%[14.2 µM]	nt
Cc1cccc(NC(=O)C2CCCN(S(=O)(=O)c3ccc4c(c3)oc(=O)n4C)C2)c1C (configuration not stated)	-4%	-2%[46.1 µM]	-12%	-4%	-1%[46.1 µM]	14
C=CCn1c2ccccc2c2nnc(SCCN3CCCCC3)nc21	nt	nt	-13%	nt	nt	-8
Cc1cc(N)c2ccccc2[n+]1CCCCCCCCCCCCCC[n+]1c(C)cc(N)c2ccccc21	nt	nt	nt	nt	8.9µM*	nt
SMILES	VACV Venus inh	LASV entry inh	FMDV inh	VACV mCherry inh	MARV entry inh	HCMV antiviral
CCOc1ccc(S(=O)(=O)N(CC)CC)cc1NS(=O)(=O)c1ccc(F)c(F)c1F	4.5µM*	0%	23%	4µM*	-20%	-20
CCCN(CC(=O)Nc1ccccc1C)C(=O)CCl	4.5µM*	?	13µM*	4.5µM*	?	-99*
CCCOc1ccc(CSc2nc3ccccc3[nH]2)cc1	?	24%[14.3 µM]	-4%	?	?	-92*
COc1ccc(CCN2C(=O)CSC2=Nc2ccc(C(C)C)cc2)cc1OC	-30%	1.4µM*	20µM*	-19%	?	?
Cc1cc(C)c2nc(NNC(=O)c3ccc(S(=O)(=O)N4CCc5ccccc5C4)cc3)sc2c1	?	16µM*	-16%	16µM*	?	-97*
COc1ccc2c(C)nc(Nc3nc(-c4ccccc4)cc(=O)[nH]3)nc2c1	4µM*	4.6µM*	-8%	?	?	-93*
CC(C)=CCCC(C)=CCON=C1C[C@@H](O)[C@@H](O)[C@@H]2[C@H]3C(=O)N(Cc4ccc5c(c4)OCO5)C(=O)[C@@H]3CC[C@H]12	nt	?	nt	nt	-17%[14.2 µM]	nt
CCCCCCN1C[C@H](n2cc(COC(=O)c3ccccc3)nn2)[C@@H](O)C[C@@H]1c1ccc(Cl)cc1	10µM*	nt	?	?	nt	?
CC(C)(C)c1ccc(O)c(N=Cc2cccc([N+](=O)[O-])c2)c1	-10%	nt	nt	i	nt	nt
COc1ccc(-n2c(C)cc(C(=O)CCl)c2C)cc1	nt	nt	28µM*	nt	nt	-90*
COc1ccccc1N(C)S(=O)(=O)c1ccc(C(=O)NC2CCCCC2)cc1	-5%	10µM*	?	-5%	-13%	?
O=C(CC(c1ccccc1)c1ccccc1)NCC1CCCO1 (configuration not stated)	nt	-1%	-5%	nt	18%	-100*
COc1ccc(C(C)=O)cc1CSc1nnc(C)s1	-6%	5%	6%	i	0%	5
CCN(c1ccccc1)S(=O)(=O)c1ccc(C(=O)Nc2nnc(COC)o2)cc1	-17%	-13%	-17%	nt	-23%	17
COc1cc2c(c(OC)c1OC)-c1ccc(O)c(=O)cc1C(NC(C)=O)CC2 (configuration not stated)	?	-26%	-8%	-21%	?	nt
CC(=O)Oc1c2c(c(CC=C(C)C)c3c1C(=O)C1=CC4CC5C(C)(C)OC(C/C=C(\C)C(=O)O)(C4=O)[C@]15O3)OC(C)(CCC=C(C)C)C=C2 (some centres not stated)	?	nt	4µM*	11µM*	nt	nt
COc1ccc(-n2c(C)cc(C(=O)CSc3ccc(NC(C)=O)cc3)c2C)cc1	-23%	?	0%	i	-1%	8
C=CCN1CCCC1CNC(=O)c1cc2[nH]nnc2cc1OC (configuration not stated)	-7%	nt	-9%	-10%	nt	-68*
CCc1ccccc1NC(=O)C(=O)NCC(c1cccnc1)N1CCN(c2ccccc2F)CC1 (configuration not stated)	-18%	-24%[46.1 µM]	40µM*	-9%	nt	-8
COC(=O)c1ccccc1-c1ccc(C(c2c(C)[nH][nH]c2=O)c2c(C)[nH][nH]c2=O)o1	-14%	?	20µM*	i	-24%[46.1 µM]	-34
C=CCN=C(CC)C1=C(O)CCCC1=O	-6%	6%	6%	-12%[1.46 µM]	2%	-67*
O=c1c(-c2cc(F)cc(F)c2)nc2cnc(N3CCOCC3)nc2n1C[C@H]1CCCO1	nt	nt	-4%	nt	nt	nt
CCN(CC(=O)Nc1cc(Cl)ccc1C)C(=O)C1CCCCC1	-3%	3%	-20%	2%	?	-61*
